From PubChem BioAssay AID1460 (National Center for Advancing Translational Sciences (NCATS), 2008)
The whole screen tested about 270,000 compounds, of which about 5,800 (2.1%) were called active. A call without a number means that no potency is given here. Inconclusive results (about 16%) are left out. This is one part of a sample in which actives are shown more often than they occur. The call rests on the fitted dose curve; in most records, active means well fitted inhibition curve with a large enough effect; inconclusive means small, poorly fitted or top-dose-only effect; inactive means flat fitted curve, though single readings scatter.
Further: nearly all actives have a fitted effect of over 55% in size.
Potency means the concentration at half of the fitted maximal effect.

The compounds below were run against Microtubule-associated protein tau (Homo sapiens) (UniProt P10636) (assay: qHTS for Inhibitors of Tau Fibril Formation, Thioflavin T Binding). Conditions: recombinant tau K18 P301L (four-repeat tau fragment), heparin-induced fibrillization, ThT fluorescence; series mostly up to 57.4 µM.
Chain of Microtubule-associated protein tau (Homo sapiens) (P10636 561-689 P618L limits assumed): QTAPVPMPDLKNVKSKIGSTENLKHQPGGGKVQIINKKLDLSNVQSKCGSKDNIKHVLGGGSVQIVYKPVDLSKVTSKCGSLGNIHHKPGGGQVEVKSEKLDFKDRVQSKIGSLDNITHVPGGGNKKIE
How it was run: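 Heparin-induced (20 uM) aggregation of recombinant human K18 P301L tau, 15 uM unlabeled with 0.24 uM labeled, pH 7 acetate buffer, 6 hr at 37 C with compound. Fibrils quantified by 30 uM ThT fluorescence after 1 hr ambient incubation.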
In the case of `Cc1ccc(C)c(NC(CC(=O)c2ccccc2)C(=O)OCC(=O)c2cccs2)c1` (stereo not drawn), the Potency is reported as “inactive”.
With `C/C(=N\NC(=O)c1ccc(C)cc1)C1C(=O)c2ccccc2C1=O` the Potency was 5.01 µM (active).
For `O=C(CSc1oc(-c2ccco2)nc1S(=O)(=O)c1ccccc1)c1ccc(Cl)cc1`, the Potency was “inactive”.
In the case of `Cc1nc(NNC(=O)c2ccccc2)cc(-c2ccccc2)n1`, the Potency is reported as “inactive”.
For `COc1ccc(S(=O)(=O)c2cn(C)c3cc(N4CCCCC4)c(F)cc3c2=O)cc1`, the Potency was “inactive”.
With `Cc1nnc(C)n1-c1ccc(C(=O)Nc2cccc(Br)c2)cc1` the Potency was “inactive”.
For `Cc1ccc(Cn2c(=O)n(Cc3nc(-c4ccccc4)no3)c(=O)c3cc4c(cc32)OCO4)cc1`, the Potency was “inactive”.
With `COc1ccc(-c2csc(N3CCN(Cc4ccc5c(c4)OCO5)CC3)n2)cc1` the Potency was “inactive”.
In the case of `O=C(COc1ccccc1F)Nc1ccc(C(=O)OCc2cc(=O)n3nc(C4CC4)sc3n2)cc1`, the Potency is reported as “inactive”.
With `CC(CC(=O)O)C(=O)c1ccc(Cl)c([N+](=O)[O-])c1` (stereo not drawn) the Potency was “inactive”.
With `CCN(CC)S(=O)(=O)c1ccc2c(c1)nc(CN(C)C(=O)Nc1ccc(Cl)cc1)n2C` the Potency was “inactive”.
For `O=C(CSc1nc2ccc([N+](=O)[O-])cc2[nH]1)c1ccc(Cl)cc1`, the Potency was “inactive”.
In the case of `COc1ccccc1CNc1nccn(-c2ccc(F)cc2)c1=O`, the Potency is reported as “inactive”.
For `Cc1ccc2[nH]c3c(=O)n(CC(=O)NC(C)C)ncc3c2c1`, the Potency was “inactive”.
With `Cc1ccc(NC(=S)NCCN2CCOCC2)cc1` the Potency was “inactive”.
`Cc1ccc(C)c(N2C(=O)N(Cc3c(F)cccc3Cl)c3ccccc3S2(=O)=O)c1` was tested, and the Potency was “inactive”.
`CCOc1ccc(C(=O)/C=C/c2cn(CC(O)CN3CCCCCC3)c3ccccc23)cc1` (stereo not drawn) was tested, and the Potency was 12.6 µM (active).
`COc1ccc(N=Cc2c(O)[nH]c3ccccc23)cc1OC` was tested, and the Potency was 14.1 µM (active).
For `COCCNC(=O)c1ccccc1NS(=O)(=O)c1ccc(C)c([N+](=O)[O-])c1`, the Potency was “inactive”.
With `Cc1ccc(C(=O)Nc2nnc(-c3cccs3)s2)cc1C` the Potency was “inactive”.
In the case of `Cc1c(C(=O)N/N=C/c2ccccc2)[nH]c2c([N+](=O)[O-])cccc12`, the Potency is reported as “inactive”.
With `COc1ccc(OC)c(-c2noc(N3CCN(c4cc(Cl)ccc4C)CC3)n2)c1` the Potency was “inactive”.
With `O=C(NC1(C(F)(F)F)N=C(c2ccccc2)N(C2CCCCC2)C1=O)c1ccccc1F` (stereo not drawn) the Potency was “inactive”.
`O=C(Nc1ccc(F)cc1F)c1ccc2c(=O)n3c(nc2c1)CCCCC3` was tested, and the Potency was “inactive”.
For `CC(=O)c1ccc(NC(=O)CCc2nc(-c3ccc(C)cc3)no2)cc1`, the Potency was “inactive”.
With `O=C(Nc1ccc(Oc2ccccc2)cc1)C1CCN(S(=O)(=O)c2ccc(Cl)cc2)CC1` the Potency was “inactive”.
`Cc1noc(C)c1/C=N/Nc1ccc2ccccc2n1` was tested, and the Potency was “inactive”.
`Cc1ccc(-n2[nH]c(C)c(/C=N/N3C(=O)c4cccc5cccc(c45)C3=O)c2=O)cc1` was tested, and the Potency was 22.4 µM (active).
In the case of `COc1cc(C(CC(=O)NCCC(C)C)N2Cc3ccccc3C2=O)cc(OC)c1OC` (stereo not drawn), the Potency is reported as “inactive”.
For `Cc1ccc(OC(=O)CSc2nnc(-c3cccs3)o2)cc1`, the Potency was “inactive”.
In the case of `Cc1cc(/C=N/n2cnnc2)c(C)n1-c1cccc(C(=O)O)c1`, the Potency is reported as “inactive”.
With `CC1(C)CC(CC(=O)O)C(=O)O1` (stereo not drawn) the Potency was “inactive”.
With `COc1ccccc1NC(=O)c1cc(C2CC2)nc2c1c(C)nn2-c1ccc(C)cc1` the Potency was “inactive”.
For `CCOC(=O)CCCNC(=O)COC(=O)/C=C/c1ccc2c(c1)OCO2`, the Potency was “inactive”.
`CC/C(O)=N\S(=O)(=O)c1ccc(N=NN(C)C)cc1` was tested, and the Potency was “inactive”.
In the case of `C#CCOc1ccc(C2CC(=O)Nc3c2c(C)nn3-c2nc(C)cc(C)n2)cc1` (stereo not drawn), the Potency is reported as “inactive”.
`COc1ccc(OC)c(NC(=O)CSC2=Nc3ccccc3C3=NC(CC(=O)NCc4ccc(F)cc4)C(=O)N23)c1` (stereo not drawn) was tested, and the Potency was “inactive”.
With `Cc1ccc(CNC(=O)Cn2c(=O)ccc3cc(S(=O)(=O)N4CCCC4)ccc32)cc1` the Potency was “inactive”.
`Cc1ccc2sc(NNC(=O)c3ccc4c(c3)OCCO4)nc2c1C` was tested, and the Potency was 12.6 µM (active).
With `Cc1noc(/C=C/N(C)C)c1S(=O)(=O)N1CCCC(C(=O)NCc2ccco2)C1` (stereo not drawn) the Potency was 28.2 µM (active).
For `Nc1c(C(=O)c2cccs2)sc2nsc(SCCN3CCCCC3)c12`, the Potency was 4.47 µM (active).
In the case of `Clc1ccc(CN2CCN(/N=C/c3cccnc3)CC2)cc1`, the Potency is reported as “inactive”.
`CCOCCCn1c(SCC(=O)Nc2ccc(CC)cc2)nc2ccccc2c1=O` was tested, and the Potency was “inactive”.
With `CCCN(CC(=O)Nc1ccc(C(N)=O)cc1)CC(=O)Nc1ccccc1C` the Potency was “inactive”.
`COc1cc(/C=N\NC(=O)CNC(=O)c2cccc([N+](=O)[O-])c2)ccc1O` was tested, and the Potency was “inactive”.
`COCCNC(=O)CCCN1C(=O)c2ccccc2Sc2ncccc21` was tested, and the Potency was “inactive”.
For `Cn1nnnc1SCCCNCc1cccc(OCc2ccc(Cl)cc2)c1`, the Potency was “inactive”.
With `O=C(Nc1c2c(nc3ccccc13)CCCC2)c1ccccc1Br` the Potency was “inactive”.
For `CSc1nc(=O)c2c(n1C)NC(=O)CC2c1ccccc1OC(C)C` (stereo not drawn), the Potency was “inactive”.
With `Nc1nc(-c2sc3nc4c(cc3c2N)CCCC4)nc(N2CCOCC2)n1` the Potency was 3.55 µM (active).
In the case of `CCc1cnc2c(c1SCC(=O)N1CCC(C)CC1)c(=O)n(C)c(=O)n2C`, the Potency is reported as “inactive”.
For `O=C(NCc1cccnc1)C(=O)Nc1nc(-c2ccccc2)cs1`, the Potency was “inactive”.
With `Cc1nn(C)c(Oc2ccccc2)c1[N+](=O)[O-]` the Potency was “inactive”.
For `Cc1ccc(-c2cn3c(n2)sc2cc(C(=O)NCCCc4ccccc4)ccc23)cc1`, the Potency was “inactive”.
For `O=[N+]([O-])c1cc(S(=O)(=O)Nc2cccc(Cl)c2)ccc1N=Nc1c(O)[nH]c2ccccc12`, the Potency was 10 µM (active).
In the case of `N#CCC(=O)N/N=C/c1ccc(SCC(=O)Nc2ccccc2)o1`, the Potency is reported as 25.1 µM (active).
`COc1ccc(N2CCN(c3ccc([N+](=O)[O-])nc3)CC2)cc1` was tested, and the Potency was 1.41 µM (active).
With `CC1CCN(c2ccc([N+](=O)[O-])cc2C(N)=O)CC1` the Potency was “inactive”.
With `O=C1N/C(=C/c2cccs2)C(=O)N1Cc1ccc(F)cc1` the Potency was “inactive”.
`O=C1C(Cl)=C(N2CCOCC2)C(=O)N1c1ccccc1` was tested, and the Potency was 12.6 µM (active).
For `CCc1cccc(NC(=O)CN(c2ccc(C)c(C)c2)S(=O)(=O)c2ccsc2C(=O)OC)c1`, the Potency was “inactive”.
`COC(=O)CCNc1ccc2c(c1)OCCO2` was tested, and the Potency was “inactive”.
`CCN1CCC(N(Cc2ccc(F)cc2)C(=O)Nc2cc(C)ccc2C)CC1` was tested, and the Potency was “inactive”.
